What all share (assay): NCI-60 one-dose screen, 48 h (100 = growth as untreated, 0 = no growth, -100 = all killed)
Holding throughout (settings): 10 µM unless noted

In experiment [1] the test system is SR leukemia.
Experiment [2] relates to RPMI-8226 leukemia.
The subject of experiment [3] is OVCAR-8 ovarian.
Experiment [4] deals with OVCAR-5 ovarian.
Experiment [5] deals with OVCAR-4 ovarian.
For experiment [6], the system named is SK-OV-3 ovarian.
For experiment [7], the system named is IGROV1 ovarian.
For experiment [8], the system named is OVCAR-3 ovarian.
In experiment [9] the test system is NCI/ADR-RES ovarian.
Experiment [10] has as its system T-47D breast.
Experiment [11] relates to BT-549 breast.
Experiment [12] relates to MDA-MB-435 melanoma.
For experiment [13], the system named is MCF7 breast.
Experiment [14] relates to HCT-116 colon.
The subject of experiment [15] is HCC-2998 colon.
Experiment [16] has as its system KM12 colon.
Experiment [17] relates to MDA-MB-468 breast.

Compounds without any hit were thinned out: in the full panel of roughly 83,000, 20% have a hit.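 Testing used 96-well plates and a 48-hour single-concentration exposure. Example: -40 means 40% of the starting cells died.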 A number with no mark means an inactive call. The source made the active and inactive calls. Rule for the calls: active = growth percent below 10; inactive = the rest.

Turning to `C=C1CC[C@@H]2[C@]3(C)COC(c4cn(-c5ccccc5)nc4-c4cccc([N+](=O)[O-])c4)O[C@@H]3CC[C@@]2(C)[C@@H]1C/C=C1/C(=O)OC[C@H]1O` (some centres not stated), the growth is -16.7% (active) in [1]; -42.4% (active) in [2]; -38.1% (active) in [3]; -24.1% (active) in experiment [4]; 14% in experiment [5]; 93% in experiment [6]. Moreover, the growth was -25% (active) in experiment [7]; 15.1% in experiment [8]; -42.6% (active) in experiment [9]; -42.4% (active) in experiment [10]; -55.9% (active) in experiment [11]; -26.4% (active) in experiment [12]. The growth in [13] is 2.33% (active); in [14], -13.7% (active); in [15], -86% (active); in experiment [16] it was 7.66% (active); in [17], -69.7% (active).
Turning to `N#Cc1c(-c2cccnc2)cc(-c2ccc3ccccc3c2)[nH]c1=O`, the growth in [1] was 73.7%; in experiment [2], 51.5%; in experiment [3], 78%; in [4] it was 106%; in experiment [5] it was 64.6%; in [6], 112%. Besides, the growth in experiment [7] was 97.6%; in [8], 102%; in experiment [9] it was 75.3%; in experiment [10], 93%; in [11], 57.6%; in [12], 99.4%. Also, the growth is 60.5% in [13]; 80% in experiment [14]; 96.4% in [15]; 92.9% in experiment [16]; 94.1% in [17].
On to `N/C(=N\c1nc2ccccc2s1)NC(=O)NCCCCCCO`, for which the growth in experiment [1] is 32.4%; in experiment [2] it was 46%; in experiment [3], 50.7%; in experiment [4] it was 74.5%; in experiment [5], 17.8%; in experiment [6] it was 59.1%. Also, the growth in [7] is 61.5%; in experiment [8] it was 61.8%; in [9], 24.3%; in [10] it was 9.9% (active); in experiment [11], 21.4%; in experiment [12], 41.2%. Also, the growth was 30% in experiment [13]; 36.9% in experiment [14]; 82% in experiment [15]; 55.1% in experiment [16]; 2.33% (active) in experiment [17].
For `Clc1cccc(Cl)c1/C=C/c1cc(/C=C/c2ccc(Br)cc2)c2ccccc2n1`, the growth was 92.4% in [1]; 86.6% in experiment [2]; 101% in experiment [3]; 97.4% in experiment [4]; 93.8% in experiment [5]; 98.2% in [6]. Besides, the growth in [7] is 96.6%; in experiment [8] it was 111%; in [9] it was 95.5%; in experiment [10], 81.2%; in experiment [11] it was 91.2%; in [12], 99.9%. The growth in experiment [13] is 83.3%; in experiment [14] it was 95.8%; in [15], 118%; in [16] it was 102%; in [17] it was 111%.
As for `O=C(O)c1ccc(-c2ccc(/C=N/NC(=O)c3[nH]c4ccc(Br)cc4c3-c3ccccc3)o2)cc1`, the growth was 5.35% (active) in experiment [1]; 14.8% in experiment [2]; -15.4% (active) in [3]; 75.9% in experiment [4]; 38% in experiment [5]; 41.1% in experiment [6]. Also, the growth in experiment [7] was 17.8%; in experiment [8] it was 1.4% (active); in experiment [9], 18.1%; in experiment [10], 15.1%; in experiment [11], -7.86% (active); in experiment [12], -49.6% (active). In addition, the growth in experiment [13] is 9.15% (active); in [14], 9.56% (active); in [15], 5.76% (active); in [16], 11.9%; in [17], -12.4% (active).
Turning to `CSc1ccccc1NC(=O)c1ccc2nn(/C(C#N)=C/c3ccccn3)nc2c1`, the growth was 1.1% (active) in [1]; -41.9% (active) in experiment [2]; -3.76% (active) in experiment [3]; -86.8% (active) in [4]; -55.6% (active) in [5]; 42.9% in experiment [6]. Moreover, the growth was -67.9% (active) in [7]; -87.8% (active) in experiment [8]; 2.48% (active) in experiment [9]; -78.4% (active) in [10]; -98.4% (active) in experiment [11]; -18.2% (active) in experiment [12]. In addition, the growth in experiment [13] is -82.4% (active); in experiment [14], -97.4% (active); in experiment [15], -94.5% (active); in experiment [16], -44.9% (active); in [17] it was -84.2% (active).
As to `N#Cc1c(-c2ccccc2Cl)cc(-c2ccc3ccccc3c2)[nH]c1=O`, the growth in [1] is 48.9%; in experiment [2], 61.5%; in experiment [3], 12.2%; in [4] it was 44.1%; in experiment [5] it was -46% (active); in experiment [6], 52.1%. The growth is 48.2% in experiment [7]; -7.55% (active) in experiment [8]; 13.4% in experiment [9]; -21.3% (active) in experiment [10]; 3.43% (active) in [11]; 61.7% in [12]. For the same compound, the growth is 44.4% in experiment [13]; 17.9% in experiment [14]; 49.1% in [15]; 74.4% in experiment [16]; 5.01% (active) in [17].
Consider `CSc1ccccc1NC(=O)c1ccc2nnn(/C(C#N)=C/c3ccccn3)c2c1`, for which the growth in experiment [1] is -5.23% (active); in experiment [2], -29% (active); in experiment [3], -86.6% (active); in [4] it was -95% (active); in experiment [5], -96.5% (active); in experiment [6] it was 63.1%. Further, the growth is -81.8% (active) in experiment [7]; -81.9% (active) in experiment [8]; -73.2% (active) in [10]; -99.5% (active) in [11]; -55.8% (active) in [12]; -81.4% (active) in experiment [13]. Moreover, the growth in experiment [14] was -96.5% (active); in experiment [15], -97.8% (active); in experiment [16], -66.9% (active); in experiment [17] it was -92% (active).
In the case of `C=Cn1cc(C(=O)O)c(=O)c2cc(F)c(N3CCN(c4nccc(-c5nccs5)n4)CC3)cc21`, the growth in experiment [1] was -35.2% (active); in experiment [2] it was -24% (active); in experiment [3], 7.65% (active); in [4] it was -25.6% (active); in [5] it was 10.7%; in [6], -35.8% (active). For the same compound, the growth in experiment [7] is -30.3% (active); in experiment [8], -4.52% (active); in experiment [9], -39.5% (active); in experiment [10], -1.23% (active); in [11] it was -49.1% (active); in experiment [12], -38% (active). The growth in experiment [13] is 0.211% (active); in [14], -33.8% (active); in experiment [15], -62.1% (active); in experiment [16], -15% (active); in [17], -61.9% (active).
